The source of these data is PubChem BioAssay (EPA / NIEHS).

Activity calls are given as the source filed them. How the source made its calls: active means hit-call score of the fitted dose curve at least 0.9, where 1 is the maximum; inactive means score below 0.9.

Experiment [1] is described as follows: BSK_hDFCGF_SRB: Viability Assessment in the BioMAP Diversity Plus: hDFCGF Assay (AID 2283061).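 Further: cells exposed to compound for 24 h before the read.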 The conditions noted are these: primary human foreskin fibroblasts. A digest of the protocol: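 Readout is SRB absorbance at 560 nm, reflecting total protein in parallel cultures of human foreskin fibroblasts harvested 24 h after chemical dosing. Activity was fitted bidirectionally relative to DMSO.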

Read-out in experiment [2]: TIMP metallopeptidase inhibitor 1 (TIMP1), TIMP1 (gene 7076)
Briefly: BSK_hDFCGF_TIMP1: BioMAP Diversity Plus: hDFCGF Assay for TIMP metallopeptidase inhibitor 1 (TIMP1) Biomarker Activity (AID 2283062). The conditions noted are these: primary human foreskin fibroblasts; actives raise or lower the signal. Put shortly: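 Human skin fibroblasts (primary), hDFCGF system; compound exposure 24 h; TIMP-1 by ELISA; bidirectional fit vs DMSO negative control; overt cytotoxicity by SRB in parallel wells.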

Read-out in experiment [3]: Monokine induced gamma interferon (MIG), CXCL9 (gene 4283)
Briefly: BSK_hDFCGF_MIG: BioMAP Diversity Plus: hDFCGF Assay for Monokine induced gamma interferon (MIG) Biomarker Activity (AID 2283063). The conditions noted are these: primary human foreskin fibroblasts; actives raise or lower the signal. Put shortly: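 Chemicals were added to primary human foreskin fibroblast cultures, which were sampled 24 h later. MIG levels were then quantified by ELISA and responses fitted in both directions relative to DMSO.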

Read-out in experiment [4]: Matrix Metallopeptidase 1 (MMP1), MMP1 (gene 4312)
The experiment in a line: BSK_hDFCGF_MMP1: BioMAP Diversity Plus: hDFCGF Assay for Matrix Metallopeptidase 1 (MMP1) Biomarker Activity (AID 2283064). The conditions noted are these: primary human foreskin fibroblasts; actives raise or lower the signal. A digest of the protocol: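 MMP1 levels quantified by ELISA 24 h after dosing human dermal fibroblast cultures, with parallel SRB total-protein staining for overt cytotoxicity. Data fitted in both directions against DMSO baseline.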

Read-out in experiment [5]: Vascular cell adhesion molecule 1 (VCAM1), VCAM1 (gene 7412)
The experiment in a line: BSK_hDFCGF_VCAM1: BioMAP Diversity Plus: hDFCGF Assay for Vascular cell adhesion molecule 1 (VCAM1) Biomarker Activity (AID 2283065). The conditions noted are these: primary human foreskin fibroblasts; actives raise or lower the signal. A digest of the protocol:
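Human foreskin fibroblast primary cells, chemical exposure 24 h; VCAM-1 by ELISA; bidirectional fit, DMSO = negative control/baseline.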

Read-out in experiment [6]: Plasminogen activator inhibitor-1 (PAI1), SERPINE1 (gene 5054)
Briefly: BSK_hDFCGF_PAI1: BioMAP Diversity Plus: hDFCGF Assay for Plasminogen activator inhibitor-1 (PAI1) Biomarker Activity (AID 2283066). The conditions noted are these: primary human foreskin fibroblasts; actives raise or lower the signal. Put shortly:
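PAI-1 levels in human dermal foreskin fibroblasts were quantified by ELISA 24 h after dosing, with gain or loss analysed against DMSO. Overt cytotoxicity was checked by sulforhodamine B total-protein staining in parallel cultures.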

Read-out in experiment [7]: Intercellular Adhesion Molecule 1 (ICAM1), ICAM1 (gene 3383)
Briefly: BSK_KF3CT_ICAM1: BioMAP Diversity Plus: KF3CT Assay for Intercellular Adhesion Molecule 1 (ICAM1) Biomarker Activity (AID 2283067). Particulars: primary human keratinocytes with fibroblasts; actives raise or lower the signal. A digest of the protocol:
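ICAM-1 levels are measured by ELISA 24 h after dosing a primary human co-culture of keratinocytes and foreskin fibroblasts. Activity in either direction is fitted relative to DMSO vehicle.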

Read-out in experiment [8]: Interferon-gamma inducible Protein 10 (IP10), CXCL10 (gene 3627)
Briefly: BSK_KF3CT_IP10: BioMAP Diversity Plus: KF3CT Assay for Interferon-gamma inducible Protein 10 (IP10) Biomarker Activity (AID 2283068). Particulars: primary human keratinocytes with fibroblasts; actives raise or lower the signal. A digest of the protocol: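 Signal is secreted/surface IP-10 by ELISA in a human primary skin co-culture of keratinocytes and foreskin fibroblasts, taken 24 h post-dosing; DMSO served as negative control.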

Experiment [9] can be described thus: BSK_KF3CT_SRB: Viability Assessment in the BioMAP Diversity Plus: KF3CT Assay (AID 2283069).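 Further: read 24 h after compound addition.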 The conditions noted are these: primary human keratinocytes with fibroblasts. Put shortly: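 Cytotoxicity was gauged by SRB staining (0.1% SRB, 10% TCA fixation, 560 nm) of parallel cultures at 24 h. The cells were primary human skin keratinocytes co-cultured with fibroblasts, and activity was fitted in both directions against DMSO.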

Read-out in experiment [10]: Interleukin-1 alpha (IL1a), IL1A (gene 3552)
Briefly: BSK_KF3CT_IL1a: BioMAP Diversity Plus: KF3CT Assay for Interleukin-1 alpha (IL1a) Biomarker Activity (AID 2283070). The conditions noted are these: primary human keratinocytes with fibroblasts; actives raise or lower the signal. Put shortly:
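IL-1a was detected by ELISA 24 h after chemical treatment of a co-culture of human skin keratinocytes and foreskin fibroblasts. Gain or loss of signal was fitted against the DMSO baseline.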

Read-out in experiment [11]: TIMP metallopeptidase inhibitor 2 (TIMP2), TIMP2 (gene 7077)
Briefly: BSK_KF3CT_TIMP2: BioMAP Diversity Plus: KF3CT Assay for TIMP metallopeptidase inhibitor 2 (TIMP2) Biomarker Activity (AID 2283071). Particulars: primary human keratinocytes with fibroblasts; actives raise or lower the signal. Put shortly:
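TIMP-2 measured by ELISA at 24 h in human keratinocyte/fibroblast primary co-cultures exposed to chemicals. Both increases and decreases were fitted against DMSO. Parallel cultures were stained with SRB for total protein as an overt-cytotoxicity check.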

Read-out in experiment [12]: Transforming growth factor beta 1 (TGFb1), TGFB1 (gene 7040)
Briefly: BSK_KF3CT_TGFb1: BioMAP Diversity Plus: KF3CT Assay for Transforming growth factor beta 1 (TGFb1) Biomarker Activity (AID 2283072). The conditions noted are these: primary human keratinocytes with fibroblasts; actives raise or lower the signal. Put shortly:
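ELISA quantifies TGF-b1 at 24 h post-dose in a primary human skin co-culture of keratinocytes and fibroblasts, with gain or loss judged against DMSO. Parallel SRB total-protein staining flags overt cytotoxicity.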

Read-out in experiment [13]: C-C motif chemokine 2 (Homo sapiens) (UniProt P13500)
The experiment in a line: BSK_KF3CT_MCP1: BioMAP Diversity Plus: KF3CT Assay for Monocyte Chemoattractant Protein 1 (MCP1/CCL2) Biomarker Activity (AID 2283073). Particulars: primary human keratinocytes with fibroblasts; actives raise or lower the signal. Put shortly: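 ELISA readout of MCP-1 after 24 h chemical dosing of a human skin primary co-culture of keratinocytes and foreskin fibroblasts. Activity was fitted in both directions against DMSO.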

Read-out in experiment [14]: Matrix Metallopeptidase 9 (MMP9), MMP9 (gene 4318)
The experiment in a line: BSK_KF3CT_MMP9: BioMAP Diversity Plus: KF3CT Assay for Matrix Metallopeptidase 9 (MMP9) Biomarker Activity (AID 2283074). The conditions noted are these: primary human keratinocytes with fibroblasts; actives raise or lower the signal. A digest of the protocol: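 MMP-9 quantified by ELISA after 24 h chemical treatment of primary human skin keratinocyte/fibroblast co-cultures; gain or loss fitted against DMSO, with parallel SRB staining (0.1% SRB, 560 nm) for overt cytotoxicity.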

Read-out in experiment [15]: urokinase plasminogen activator (uPA), PLAU (gene 5328)
The experiment in a line: BSK_KF3CT_uPA: BioMAP Diversity Plus: KF3CT Assay for urokinase plasminogen activator (uPA) Biomarker Activity (AID 2283075). The conditions noted are these: primary human keratinocytes with fibroblasts; actives raise or lower the signal. Put shortly: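 ELISA read-out of uPA 24 h after dosing human skin keratinocytes co-cultured with foreskin fibroblasts. Signal change fitted both ways relative to DMSO; sulforhodamine B on parallel cultures marks overt cytotoxicity.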

Read-out in experiment [16]: E-selectin (Homo sapiens) (UniProt P16581)
Briefly: BSK_LPS_Eselectin: BioMAP Diversity Plus: LPS Assay for Eselectin Biomarker Activity (AID 2283077). The conditions noted are these: primary human HUVEC with PBMC; actives raise or lower the signal. Put shortly:
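Primary human vascular co-culture (endothelium plus PBMC) was dosed with chemical, then E-selectin quantified by ELISA at 24 h. Endpoint values derive from bidirectional curve fitting relative to DMSO.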

Read-out in experiment [17]: Interleukin-8 (IL8), CXCL8 (gene 3576)
The experiment in a line: BSK_LPS_IL8: BioMAP Diversity Plus: LPS Assay for Interleukin-8 (IL8) Biomarker Activity (AID 2283078). Particulars: primary human HUVEC with PBMC; actives raise or lower the signal. Put shortly:
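Readout is IL-8 by ELISA, taken 24 h after compounds were added to LPS-stimulated endothelial/PBMC co-cultures. Both increases and decreases relative to DMSO control were scored through bidirectional fitting.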

The nature of experiment [18]: BSK_LPS_SRB: Viability Assessment in the BioMAP Diversity Plus: LPS Assay (AID 2283079).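 Further: total protein by sulforhodamine B absorbance as a cytotoxicity measure; measured one day after compound addition; fitted in both directions against DMSO so loss or gain of signal counts.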 The conditions noted are these: primary human HUVEC with PBMC. Put shortly: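 Readout is SRB absorbance at 560 nm (0.1% stain, TCA-fixed parallel cultures) as a total-protein cytotoxicity measure. Cells: primary human umbilical vein endothelium plus peripheral blood mononuclear cells, 24 h after chemical exposure; DMSO served as baseline.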

Read-out in experiment [19]: Interleukin-1 alpha (IL1a), IL1A (gene 3552)
The experiment in a line: BSK_LPS_IL1a: BioMAP Diversity Plus: LPS Assay for Interleukin-1 alpha (IL1a) Biomarker Activity (AID 2283080). Particulars: primary human HUVEC with PBMC; actives raise or lower the signal. Put shortly:
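ELISA read-out of IL-1 alpha from a human primary vascular co-culture (endothelium plus PBMC) under LPS, sampled 24 hours post-dosing. Activity was fitted in both directions relative to DMSO controls.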

Read-out in the next experiment: CD40, CD40 (gene 958)
The experiment in a line: BSK_LPS_CD40: BioMAP Diversity Plus: LPS Assay for CD40 Biomarker Activity (AID 2283076). The conditions noted are these: primary human HUVEC with PBMC; actives raise or lower the signal. A digest of the protocol:
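Cells were dosed, incubated 24 h, then assayed for CD40 by ELISA. Gain or loss of signal was analysed relative to DMSO controls. The culture paired human umbilical vein endothelium with peripheral blood mononuclear cells.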

Sequence of E-selectin (Homo sapiens) (P16581 whole entry, looked up): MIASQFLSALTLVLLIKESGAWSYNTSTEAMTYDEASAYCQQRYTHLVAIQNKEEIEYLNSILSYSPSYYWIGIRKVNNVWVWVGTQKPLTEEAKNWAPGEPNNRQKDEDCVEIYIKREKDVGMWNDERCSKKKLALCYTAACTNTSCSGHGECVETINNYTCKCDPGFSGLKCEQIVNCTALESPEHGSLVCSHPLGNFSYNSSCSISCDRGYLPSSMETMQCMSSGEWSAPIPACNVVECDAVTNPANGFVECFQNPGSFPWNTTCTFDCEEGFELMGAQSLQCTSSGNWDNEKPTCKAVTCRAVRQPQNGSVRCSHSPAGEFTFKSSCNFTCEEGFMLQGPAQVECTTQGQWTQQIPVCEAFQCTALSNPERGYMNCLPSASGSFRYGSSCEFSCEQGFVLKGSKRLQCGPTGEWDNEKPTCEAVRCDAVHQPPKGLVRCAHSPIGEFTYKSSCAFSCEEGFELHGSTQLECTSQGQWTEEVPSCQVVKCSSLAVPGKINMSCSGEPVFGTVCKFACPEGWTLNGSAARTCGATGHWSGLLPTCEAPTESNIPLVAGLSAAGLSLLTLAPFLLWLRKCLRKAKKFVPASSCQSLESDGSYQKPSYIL

For orientation: AC50 means the concentration giving half of the maximal activity seen. For the compound `O=C(N[C@@H](Cc1ccccc1)[C@@H](O)C(=O)N1C[C@@H](O)[C@@H](O)C1)c1cc2cc(Cl)ccc2[nH]1`, the result in experiment [1], in experiment [2], in experiment [3], in [4], in experiment [5] and in experiment [6] was inactive. The result in [7], in [8], in [9], in experiment [10], in [12] and in [13] was inactive. Also, the outcome in [14], in experiment [15], in [16], in [17], in experiment [18] and in [19] was inactive. Besides, the AC50 in [11] was 11.9 µM (active).
As to `Cc1cccc(Nc2cc(Cl)nc(SCC(=O)O)n2)c1C`, the result in experiment [1], in [2], in experiment [3], in [4], in experiment [5] and in experiment [6] was inactive. For the same compound, the outcome in experiment [7], in [8], in [9], in experiment [10], in experiment [11] and in experiment [12] was inactive. Further, the outcome was “inactive” in experiment [13]; “inactive” in experiment [14]; “inactive” in experiment [15]; “inactive” with CD40, CD40 (gene 958); “inactive” in experiment [16]; “inactive” in [17]. Moreover, the outcome in experiment [18] and in [19] was inactive.
Regarding `COc1ccc(C)cc1N`, the result in experiment [1], in experiment [2], in experiment [3], in experiment [4], in [5] and in experiment [6] was inactive. Further, the outcome in experiment [7], in [8], in experiment [10], in experiment [12], in experiment [13] and in experiment [14] was inactive. Further, the outcome in experiment [15] was “inactive”; with CD40, CD40 (gene 958), “inactive”; in [16] it was “inactive”; in experiment [17], “inactive”; in experiment [18], “inactive”; in experiment [19], “inactive”.
